Results taken from PubChem BioAssay (NCI).
This is part of a sample that, as a whole, favours compounds with a hit. Of some 79,000 tested, about 15% had one in any assay. No stated cut-off is given here; in the data, active means growth inhibition above about 70%; inactive means the rest.

What was measured:
[1] = NCI Yeast Anticancer Drug Screen. Data for the rad50 strain (AID 155);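 further: 0% = growth of vehicle-only cultures of the same strain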; settings: S. cerevisiae rad50 strain growth inhibition; at 50.0 µM; stronger effect = higher value
Procedure, shortened: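 Readout: growth inhibition relative to vehicle-treated cultures. Compound exposure was carried out in a genetically defined yeast strain deficient in DNA damage repair.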

[2] = NCI Yeast Anticancer Drug Screen. Data for the mec2-1 strain (AID 157); settings: S. cerevisiae mec2-1 strain, at 50.0 µM, stronger effect = higher value
Procedure, shortened: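 Readout is yeast growth inhibition, normalised to vehicle-treated controls, in the mec2-1 strain exposed to compound.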

[3] = NCI Yeast Anticancer Drug Screen. Data for the sgs1 mgt1 strain (AID 161);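 further: 0% = growth of cultures given vehicle only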; settings: S. cerevisiae sgs1 mgt1 strain, at 50.0 µM, stronger effect = higher value
Procedure, shortened: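 Yeast cells carrying a defined DNA-repair defect were exposed to test compounds. Growth inhibition was measured relative to vehicle-treated controls.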

[4] = NCI Yeast Anticancer Drug Screen. Data for the cln2 rad14 strain (AID 165);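 further: 0% = growth equal to vehicle treated cultures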; settings: S. cerevisiae cln2 rad14 strain, at 50.0 µM, stronger effect = higher value
Procedure, shortened: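 Relative to vehicle controls, growth inhibition of compound-treated cln2 rad14 yeast was recorded.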

[5] = NCI Yeast Anticancer Drug Screen. Data for the bub3 strain (AID 167); settings: S. cerevisiae bub3 mutant strain, at 50.0 µM, stronger effect = higher value
Procedure, shortened: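 Readout: yeast growth inhibition, expressed relative to vehicle-only wells. The test organism is a mutant strain from a panel with lesions in DNA repair or checkpoint genes.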

[6] = NCI Yeast Anticancer Drug Screen. Data for the mlh1 rad18 strain (AID 175); settings: S. cerevisiae mlh1 rad18 strain growth inhibition; at 50.0 µM; stronger effect = higher value
Procedure, shortened: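 Test agents were incubated with a yeast strain of defined genotype (DNA damage repair defect). Inhibition of growth was derived by comparison with vehicle-exposed cultures.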

Measured: growth inhibition

CC(C(=O)O)/C(=C\c1ccccc1)C(=O)O (stereo unspecified)
inactive: [1] 16.6% | [2] 7.25% | [3] 21.6% | [4] -17.5% | [5] 12.6% | [6] 11.4%

O=C(O)/C=C\C(=O)Nc1ccc(C(=O)NCC(=O)O)cc1
inactive: [1] -22.9% | [2] -4.8% | [3] -0.85% | [4] -20.8% | [5] -11.8% | [6] -7.05%

COc1cc(C2=N/C(=C\c3ccc(Cl)c(Cl)c3)C(=O)O2)cc(OC)c1OC
inactive: [1] -26.2% | [2] -14.8% | [3] 24.6% | [4] -28.7% | [5] -4.4% | [6] 3.95%

Nc1[nH]c(=S)[nH]c(=O)c1NS(=O)(=O)c1cccc([N+](=O)[O-])c1
inactive: [1] -14.1% | [2] -10% | [3] -22.1% | [4] -18.2% | [5] -11.4% | [6] 12.8%

O=S(=O)(Cc1ccccc1)c1ncc(Cl)cn1
inactive: [1] 8.9% | [2] 6.65% | [3] 13.2% | [4] -5.55% | [5] 16.9% | [6] 16.4%

Sc1ccc2ccccc2c1
inactive: [1] 12.4% | [2] 9.15% | [3] -23.3% | [4] -38.4% | [5] -17.1% | [6] -30.4%

C(=C/c1ccccn1)/c1ccccc1
inactive: [1] 39.4% | [2] 15.1% | [3] 21.3% | [4] 16.5% | [5] 14.6% | [6] 11.1%

CCn1c(C)cc(=NC(=O)c2ccccc2O)n1-c1ccccc1
inactive: [1] 4.45% | [2] 9.8% | [3] 25.6% | [4] 11.5% | [5] 21% | [6] 16.7%

CC(=O)Nc1ccc(/C=N/NC(=O)c2ccc(O)cc2)cc1
inactive: [1] 1.7% | [2] 9.55% | [3] -2% | [4] 4.15% | [5] 2.35% | [6] 0.9%

CC(=O)Oc1ccc(C(C)(C)C)cc1
inactive: [1] 10.7% | [2] -7.25% | [3] 1.55% | [4] -11.7% | [5] -4.1% | [6] 5.15%

N#C/C(=C1\SC(N=Nc2ccc(Cl)cc2)C(=O)N1c1ccccc1)c1nc2ccccc2[nH]1 (stereo unspecified)
inactive: [1] 6.6% | [2] 6.05% | [3] 6.75% | [4] -40.9% | [5] 3.05% | [6] -5.05%

OCC1OC(O)CC1O (stereo unspecified)
inactive: [1] -15.2% | [2] -10.5% | [3] -3.9% | [4] 9.05% | [5] -5.75% | [6] -0.05%

CN(C)c1ccc(-c2cc(C(=O)O)c3cc(I)ccc3n2)c(Cl)c1
inactive: [1] 45.9% | [2] 30.6% | [3] 36.5% | [4] 51.4% | [5] 46.1% | [6] 35.8%

CC(C)(C)c1cc(-c2cc(C(C)(C)C)[nH]n2)n[nH]1
inactive: [1] 12.8% | [2] 4% | [3] 12.7% | [4] 9.05% | [5] 14.2% | [6] 10.3%

CC(C)C1CC(O)C(C)C(C(C)C)C1 (stereo unspecified)
inactive: [1] 4.05% | [2] -17.5% | [3] -12.9% | [4] -28.2% | [5] -1.65% | [6] -20.6%

c1cc(C2CCCCC2)ccc1C1CCCCC1
inactive: [1] -7.4% | [2] -19.1% | [3] -20.6% | [4] -58.1% | [5] -16.1% | [6] -3.9%

CN1CCN(CCNNCCN2CCCC(O)C2)CC1 (stereo unspecified)
inactive: [1] 3.2% | [2] -1.65% | [3] -5.15% | [4] -6.05% | [5] -7.25% | [6] 10.7%

CC(C)CC(C)Cc1ccncc1 (stereo unspecified)
inactive: [1] 0.4% | [2] 1.65% | [3] 24.8% | [4] 11.8% | [5] -1.65% | [6] -5%

CC1(C)CCCC2(C)[C@@H]1CC[C@]13C[C@](C)(CC[C@@H]21)[C@@H]3CO (stereo partly specified)
inactive: [1] -17.8% | [2] -2.9% | [3] -22.6% | [4] -3.35% | [5] -32.1% | [6] -19.9%

CCOc1ccc(NC(=O)c2cccc(C(=O)Nc3ccc(OCC)cc3)c2)cc1
inactive: [1] -13.8% | [2] -12.3% | [3] -8.15% | [4] -20.9% | [5] -5.35% | [6] -0.7%

COc1ccc(NC(=O)CC#N)cc1
inactive: [1] 7.9% | [2] 1.6% | [3] 15.8% | [4] 6.1% | [5] -3.25% | [6] 3.75%

O=C(Cc1ccc([N+](=O)[O-])cc1)ON1C(=O)CCC1=O
inactive: [1] -11.8% | [2] 2.65% | [3] -4.65% | [4] -18.9% | [5] -20.1% | [6] 6%

CCOC(=O)C1=NNCC1c1cccc(Cl)c1 (stereo unspecified)
inactive: [1] 12.5% | [2] -7.5% | [3] -3.7% | [4] -37.9% | [5] -13.2% | [6] -6.5%

CCOC(=O)NN(C(=O)OCC)c1c(NN)n(C)c(=O)n(C)c1=O
inactive: [1] 2.7% | [2] -19.7% | [3] 9.2% | [4] -10.4% | [5] 12.4% | [6] -11.5%

FC(F)(F)c1nn2c(c(-c3ccccc3)c(-c3ccccc3)c3ccccc32)c1C(F)(F)F
inactive: [1] 32.9% | [2] 11.2% | [3] 28.9% | [4] 25.6% | [5] -4.4% | [6] 31.8%

Cc1ccc(Cc2n[nH]c(=O)n2/N=C\CC/C=N\n2c(Cc3ccc(C)cc3)n[nH]c2=O)cc1
inactive: [1] -13.9% | [2] -23.6% | [3] -18.1% | [4] -0.9% | [5] -28.9% | [6] -4.05%

ONc1cnc2ccccc2n1
inactive: [1] -34.9% | [2] -30.4% | [3] -3.5% | [4] -49.2% | [5] -4.8% | [6] 0.4%

N/C(=N/O)c1cn(C2OC(CO)C(O)C2O)c2ncnc(NO)c12 (stereo unspecified)
inactive: [1] 9.65% | [2] -20.6% | [3] -0.2% | [4] -1.15% | [5] -16.1% | [6] 4.1%

Cc1ccc(NC(=O)C(=O)C(C#N)c2nc(-c3ccc(-c4ccccc4)cc3)cs2)c(C)c1 (stereo unspecified)
inactive: [1] 8% | [2] -2.75% | [3] 19.4% | [4] 28.4% | [5] 4.75% | [6] -10.1%

NC(CSS(=O)(=O)O)=NCC1CC2CCC1C2 (stereo unspecified)
inactive: [1] 3.25% | [2] 6.2% | [3] -3.85% | [4] 6.95% | [5] 4.4% | [6] 12.3%

CCOC(=O)COc1ccc(C)c2c1C(=O)CC2
inactive: [1] -11.2% | [2] -12.9% | [3] -13.2% | [4] -25.9% | [5] -19.1% | [6] -9.9%

CN=C(NC(=S)N(C)C)N(C)C
inactive: [1] -4.3% | [2] -6.85% | [3] -9.4% | [4] -7.85% | [5] -14.1% | [6] 2.75%

CCOC(=O)Cc1cc(C)c2ccccc2n1
inactive: [1] -7.75% | [2] -5.65% | [3] 4.3% | [4] -19.6% | [5] -9.4% | [6] 7.45%

Nc1ccc2nc(-c3ccccc3)[nH]c2c1
inactive: [1] -13.8% | [2] -8.65% | [3] -13.3% | [4] 1.55% | [5] 0.6% | [6] -3.8%

O=C1C=CC(=O)C1N=Nc1ccccc1
inactive: [1] 43.9% | [2] 19.1% | [3] 16.9% | [4] 18.3% | [5] -3.15% | [6] 28.3%

CCOC(=O)CCN(CC1CC=CCC1)c1cc(O)c2c(c1O)C(=O)c1ccccc1C2=O (stereo unspecified)
inactive: [1] -70.6% | [2] -4.75% | [3] -21.5% | [4] -2.55% | [5] 2% | [6] -9.85%

CCOC(=O)c1cc(NC(C)=O)cn1C
inactive: [1] 4.4% | [2] 8.8% | [3] -1.15% | [4] -11% | [5] 6.45% | [6] 16.4%

CN(C)CC1C2CCC(C2)C1O (stereo unspecified)
inactive: [1] 2.2% | [2] -20.6% | [3] -7.7% | [4] 8% | [5] -11.7% | [6] 4.4%

CCOC(=O)c1ccc2c(c1)CCC(C)(C)O2
inactive: [1] -5.55% | [2] -4.8% | [3] 7.3% | [4] -13.9% | [5] 11.5% | [6] -7.15%

Cc1c(-c2ccccc2)c(=O)oc2cc(O)ccc12
inactive: [1] -12.4% | [2] 13% | [3] 9.3% | [4] -49.2% | [5] 17.5% | [6] 11.2%

CCOC(=O)c1ccc(-n2nc(C)cc(Cl)c2=O)cc1
inactive: [1] 1.3% | [2] -11.2% | [3] 10.8% | [4] -43% | [5] 20.4% | [6] -4.8%
